High-throughput results: PubChem BioAssay, Center for Chemical Genomics, University of Michigan
Dicer inh: inhibitors of human Dicer processing of pre-microRNA. cat-ELCCA pre-miR-21 Dicer processing, chemiluminescence; stronger effect = higher value. 47,000 tested, 6% active. z-score at 25 µM; in the data active means z-score above about 3, passing the limit was not always enough;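 further: plate controls were vehicle for no effect and no enzyme for full effect; higher signal means more uncleaved substrate so more Dicer inhibition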
Active calls of the source: *. Only a selection was taken, and hits are over-represented in it overall.

SMILES | Dicer inh
O=C(Cc1ccc(Cl)cc1)c1ccc(O)cc1 | 0.6
CCOC(=O)c1c(NC(=O)c2cc3ccccc3c(=O)o2)sc(C)c1C | 0
CCCCCCCSc1nnc(-c2ccccc2N)c(=O)[nH]1 | 1.1
O=c1ccccn1CCOc1ccc(Cl)cc1 | 1
Cc1cc([N+](=O)[O-])nn1CC(=O)O | -0.25
CC(C)c1cc(Br)c(NC(=O)Nc2ccc3ccccc3n2)c(Br)c1 | -1.1
Nc1ccc(C(=O)OCCCc2nc3ccc(N)cc3[nH]2)cc1 | -2.3
CCOC(=O)C(=CNc1ccc(C(=O)O)cn1)C(=O)OCC | -1.5
O=c1cc(NCCC2=CCCCC2)c2ccccc2o1 | 3.5*
Cc1c(S(=O)(=O)c2ccc(Cl)cc2)csc1C(=O)NN | -1.9
Cn1nc(-c2ccccc2)cc1NC(=O)Nc1ccc(C(C)(C)C)cc1 | 1
Nc1ccccc1NC(=S)Nc1c(Cl)cccc1Cl | -0.77
N#C/C(=C\c1ccc(Cl)cc1Cl)C(N)=S | -0.55
Fc1cccc(NC(=S)NN=C2CCCCCC2)c1 | 4.2*
Cc1c(/C=N/Nc2ccccn2)sc2ccccc12 | 3
Cc1nc(C)c(-c2csc(Nc3ccc(O)cc3C)n2)s1 | 1.1
CSc1nnc2c(n1)OC(c1ccc(Br)cc1)Nc1ccccc1-2 (centres undefined) | 5.4*
CC(C)S(=O)(=O)c1csc(NC(=O)Nc2ccccc2Cl)c1Cl | 3.8*
COc1ccc(C2CC(=O)C3=C(C2)NC(C)=C(C(=O)OC(C)C)C3c2ccc(OC)c(OC)c2)cc1 (centres undefined) | 1.9
CC(=NCc1cccc(CN=C(C)c2ccccc2O)c1)c1ccccc1O | 1.9
Cc1c(S(=O)(=O)Nc2ccc3[nH]ccc3c2)sc2ccc(Cl)cc12 | 3.5*
CC(C)(C)c1ccc(C2Nc3cccc4cccc(c34)N2)cc1 | 5*
CCOC(=O)c1c(N2C(=O)CSCC2=O)sc2c1CCCC2 | -0.06
S=c1[nH]c2cc(Cl)cc(Cl)c2o1 | -0.92
CCOC(=O)c1sc2nc[nH]c(=O)c2c1C | 4.2*
SMILES | Dicer inh
N#Cc1c(SCC(N)=O)nc2c(c1-c1cccnc1)CCC2 | -0.39
O=S(=O)(Nc1ccccc1N1CCOCC1)c1ccc(S(=O)(=O)c2ccccc2)s1 | 0.33
CNC(=S)N/N=C(\C)c1ccc(C)cc1 | 1.1
CCOc1ccc(C2CC(=O)NC(SCC)=C2C#N)cc1 (centres undefined) | 1.9
N#C/C(=C\N)S(=O)(=O)c1ccc(Cl)cc1 | 0.02
CN(C)/C=N/N(C)c1ccc([N+](=O)[O-])cn1 | 0.93
O=C(Cn1cccc(C(F)(F)F)c1=O)Nc1ccccc1 | 0.34
O=C(Nc1nc(C(F)(F)F)c(-c2ccccc2)s1)c1cccs1 | 1.5
Cc1nc2ccccn2c1-c1ccnc(SCC(=O)Nc2ccc(F)cc2)n1 | -0.85
CCOC(=O)c1ccc2nsnc2c1 | 2
COC(=O)C(O)(NC(=O)c1ccccc1Cl)C(F)(F)F (centres undefined) | 3.9*
CCc1ccc(C2c3c(oc4ccccc4c3=O)C(=O)N2c2ccccn2)cc1 (centres undefined) | 2
CCCCSCc1nc2c(c(=O)[nH]1)C1(CCCC1)Cc1ccccc1-2 | 0.7
CCCc1cnc(N2CCCN(C(=S)Nc3ccc(C)cc3)CC2)nc1 | -0.74
COc1ccc(Oc2nc3c(c(=O)n(Cc4ccc(Br)cc4)c(=O)n3C)n2C)cc1 | 4.1*
CCOC(=O)c1sc(N2CCCC2)c2c1CC(C)(C)CC2=O | -0.33
CCCCn1c(CCC(=O)O)ccc1-c1ccc(C)cc1 | -1.6
Cc1cccc(NC(c2cccnc2)c2ccc3cccnc3c2O)c1 (centres undefined) | -0.49
CCOC(=O)c1c(C)n(C)c2ccc(OCC(O)CN3CCN(C)CC3)cc12 (centres undefined) | 0.6
CC1=C(C(=O)OC(C)C)C(c2ccncc2)C2=C(CC(c3ccccc3)CC2=O)N1 (centres undefined) | 1.2
CNC(=S)NNC(=O)C(CCSC)NC(=O)c1ccc(C(F)(F)F)cc1 (centres undefined) | -0.5
N#Cc1c(NC(=O)C(=O)c2c[nH]c3ccccc23)sc2c1CCCC2 | 4.6*
O=C(NNC(=O)c1cc(Cl)cc(Cl)c1)NC(=O)c1ccccc1Cl | 0.69
COC(=O)c1cn(C(=O)c2cccs2)c2ccccc12 | 3*
CC(C)OC(=O)Nc1ccc(Cl)cc1 | -0.57
SMILES | Dicer inh
CCN(CC)CCn1c(NCc2ccc(N(C)C)cc2)nc2ccccc21 | 4.4*
Cc1cc(C)c2nc(Nc3nc(O)cc(=O)[nH]3)nc(C)c2c1 | 5.2*
O=c1cc(CSc2ccc(Cl)cc2)nc(N2CCN(Cc3ccc4c(c3)OCO4)CC2)[nH]1 | 2.8
CCCCOc1ccc(C2c3c(oc4ccccc4c3=O)C(=O)N2c2nncs2)cc1OCC (centres undefined) | -0.3
Cc1ccc(-n2nnnc2-c2c[nH]c3ccc(C)cc23)cc1 | -0.48
c1ccc2cc3[nH]c(CN4CCOCC4)nc3cc2c1 | -0.55
Cc1ccc(C)c(OCc2nc(-c3ccccc3)no2)c1 | -0.08
CN1CCN(C(=O)CN2C(=O)COc3ccc(Cl)cc32)CC1 | 0.04
CN(NC(=O)c1ccccc1Cl)c1cccc(F)c1C#N | -0.07
